Screening results (PubChem)
NR3A LBD binder: modulators (binders) of human NR3A ligand-binding domain | NR3A LBD differential scanning fluorimetry, Tm shift; 0% = protein alone, 100% = glycine-bound protein | Tm shift relative to glycine control, % at 25 µM | 340,000 compounds, 2.5% hits | AID 1259313;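 active = melting temperature shift of at least 10% of the positive control shift, at one fixed dose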
SMARCA2 act: increases SMARCA2 function in MMTV reporter cells; activation, % at 9.1 µM; MG213 cells, MMTV-luciferase reporter, dexamethasone, overnight; AID 652017; 370,000 compounds, 1% hits; in the data active = activation above about 7.8%;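 also: 0% = vehicle wells and 100% = reference activator wells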
Vif inh: inhibitors of HIV Vif; HEK293T cells, Vif self-association by quenched fluorescence, imaging, 24 h; inhibition, % at 7.49 µM; 340,000 compounds, 0.35% hits; in the data active = inhibition above about 50%, passing the limit was not always enough; inconclusive = no clear call, values can overlap the other calls; inactive = below about 31%
esBAF inh: SWI/SNF esBAF complex inhibition; 350,000 compounds, 2% hits; reporter increase, % at 12.5 µM; mouse ES cells, Bmi1-luciferase knock-in reporter, 24 h; 100% = twice the neutral-well signal; in the data active = activation above about 40%; inconclusive = no clear call, values can overlap the other calls;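 also: 0% = median of the plate's neutral control wells and 100% = double that signal; a rise in the Bmi1 reporter signal indicates esBAF inhibition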
SKN-1 block: blocks SKN-1 activity in C. elegans; C. elegans VP596 Pgst-4::GFP/RFP ratio, acrylamide-induced, 24 h; inhibition, % at 21.8 µM; 360,000 compounds, 0.49% hits; AID 624304;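 active = interference check ratio from 0.5 to 1.5 plus GFP to RFP signal ratio inhibition reaching or exceeding a fixed threshold, cut at about 30% in these data, passing the limit was not always enough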
NadD inh: blocks S. aureus nicotinate mononucleotide adenylyltransferase; purified NadD enzyme, colorimetric absorbance read-out; 360,000 compounds, 0.78% hits; AID 602399; inhibition, % at 20 µM; in the data active = inhibition above about 26%
esBAF Ring1 qPCR: confirmation of esBAF inhibitors: Ring1 de-repression in mouse ESCs; fold change at 33 µM; shares compounds with esBAF inh; 550 tested, under 10 active; mouse ESC E14, Ring1 mRNA RT-qPCR fold change; AID 743176;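 active = Ring1 gene expression raised more than 2-fold over untreated cells in both replicates at either tested dose; inconclusive = only one replicate above 2-fold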;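 also: Ring1 transcript normalised to actin housekeeping signal by TaqMan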
Fgf4 repress: confirmation of esBAF inhibitors: Fgf4 repression in mouse ESCs; Fgf4 expression fold change at 33 µM; mouse ESC E14, Fgf4 mRNA qPCR fold change; stronger effect = lower value; 550 compounds, 4% hits; AID 743177; shares compounds with esBAF inh;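 active = Fgf4 expression under 0.8 fold of control in both repeat measurements at one or both tested doses; inconclusive = under 0.8 fold in just a single repeat measurement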;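 also: Fgf4 transcript normalised to actin in duplex TaqMan qPCR; cells exposed to compound for 24 h before lysis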
esBAF Bmi1 qPCR: de-represses Bmi1 in mouse ESCs, confirming esBAF inhibition; shares compounds with esBAF inh; fold change at 33 µM; AID 743180; 550 tested, under 10 active; mouse ESE14 ES cells, Bmi1 mRNA qPCR fold; stronger effect = higher value;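 active = Bmi1 expression fold change above 6 at either tested concentration, seen in replicate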;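 also: higher fold means more Bmi1 de-repression and stronger esBAF inhibition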
A549 tox SP: A549 cell cytotoxicity; shares compounds with esBAF inh; plate reader; cell viability change % (negative = cytotoxic), % at 25 µM, hits read low; 550 tested, under 10 active; call rule not given here
HepG2 tox SP: kills or reduces viability of HepG2 cells | activity change, negative = inhibition, % at 25 µM | HepG2 cytotoxicity, plate reader; stronger effect = lower value | AID 743189 | shares compounds with esBAF inh | 550 compounds, 4% hits; in the data active = activity change below about -50%
HEK293 tox SP: cytotoxicity in HEK293 cells; shares compounds with esBAF inh; plate reader; activity change, negative = inhibition, % at 25 µM, hits read low; 550 compounds, 3% hits; in the data active = activity change below about -38%, passing the limit was not always enough
* hit, by the source's call; u = inconclusive; x = not tested or not shown. A selection: hits, their analogues and other compounds. The true share with any hit is near 5.2%.

SMILES	NR3A LBD binder	SMARCA2 act	Vif inh	esBAF inh	SKN-1 block	NadD inh	esBAF Ring1 qPCR	Fgf4 repress	esBAF Bmi1 qPCR	A549 tox SP	HepG2 tox SP	HEK293 tox SP
O/N=C\c1cnc(N2CCN(c3ccccc3)CC2)s1	0	7	9	84*	0	-6	0.95	0.85	1.6	-7	-36	-8
Cc1noc(C)c1NC(=O)Nc1ccc2c(c1)C(=O)N([C@H](C)CO)C[C@@H](C)[C@@H](CN(C)Cc1ccc(Cl)c(Cl)c1)O2	x	x	x	-5	x	x	x	x	x	x	x	x
O=C(O)c1ccc(O)c2ncccc12	x	1	x	71*	-5	-3	0.99	0.93	1.5	-13	-22	-23
C[C@@H]1CCCCO[C@H](CN(C)Cc2ccc(Cl)c(Cl)c2)[C@H](C)CN([C@@H](C)CO)C(=O)c2cc(NC(=O)Cc3ccccc3)ccc2O1	x	x	x	3	x	x	x	x	x	x	x	x
C=CCNc1nc(Cl)nc(Nc2ccccc2)n1	0	2	1	60*	1	4	1.2	1	1.1	4	-9	-10
COc1cc(/C=C2/C(=N)N3N=C(CC(=O)N4CCOCC4)SC3=NC2=O)ccc1OCc1ccc(F)cc1	-3	0	-4	48*	14	20	1.5	0.9	1.3	-7	-9	-10
Oc1ccccc1/C=N/N1CCN(c2ccccn2)CC1	3	5	5	78*	9	-1	1.1	1.1	1.4	-18	-9	-20
COc1cccc(-c2noc(C3CCCN(C(=O)CC(C)(C)C)C3)n2)c1 (stereo not given)	-1	1	-15	83*	7	-3	1.2	1	1.8	0	-25	-7
CC(=O)Nc1ccc(NC(=O)c2ccc3sc([C@H]4C[C@H](O)[C@@H](CO)O4)nc3c2)cc1	x	2	-1	-2	15	-5	x	x	x	x	x	x
C=CCn1c(O)c(C=Nc2ccccc2)sc1=S	-4	1	-16	68*	14	1	1	0.84	1.4	-6	-21	-11
C(=Cc1cnnc2ccccc12)c1ccccc1	-2	4	11	138*	8	-2	0.95	0.97	1.3	-7	94	-2
O=C(Cc1ccccn1)N[C@@H]1CC[C@@H](CCn2cc(-c3ccccc3)nn2)O[C@@H]1CO	x	x	x	5	x	x	x	x	x	x	x	x
OC(c1ccccc1)c1nc(-c2ccc3c(c2)OCO3)cs1 (stereo not given)	x	6	-6	61*	-1	-5	0.99	0.84	1.3	-8	-8	-7
CCCC#Cc1ccc2c(c1)O[C@@H](CN(C)Cc1cncnc1)[C@H](C)CN([C@@H](C)CO)S2(=O)=O	x	x	x	1	x	x	x	x	x	x	x	x
Cn1c2nc3ccccc3c-2nc2ccccc21	x	6	-4	54*	17	2	1	0.81	6.4*	-10	6	-5
CO[C@@H]1CN(C)C(=O)c2ccc(NS(=O)(=O)c3ccccc3Cl)cc2OC[C@H](C)NC[C@@H]1C	x	x	x	5	x	x	x	x	x	x	x	x
COc1cccc(NC(=O)CN(C)C(=O)CNC(=O)c2sc3ccccc3c2Cl)c1	-6	4	6	67*	2	-2	0.89	0.89	1.4	-14	-29	-32
O=[N+]([O-])c1cccc(/C=N/Nc2nnc(-c3ccccc3)c(-c3ccccc3)n2)c1	-2	-6	7	x	6	27	x	x	x	x	x	x
O=C(O)c1cccc(NC(=O)c2ccc(COc3ccc(Cl)cc3)cc2)c1	1	0	0	22	-4	2	x	x	x	x	x	x
COC(=O)Cn1c2ccc(Cl)cc2c2nc(C)sc21	2	-3	0	x	5	-1	x	x	x	x	x	x
CCC(=O)Nc1ccc2c(c1)OC[C@@H](C)N(CC1CCCCC1)C[C@@H](C)[C@@H](OC)CN(C)C2=O	x	x	x	1	x	x	x	x	x	x	x	x
O=C(O)c1cccc(NC(=S)N/N=C/c2cccc(O)c2)c1	2	2	1	x	8	0	x	x	x	x	x	x
COc1ccccc1-c1cn(CC[C@H]2CC[C@H](NC(=O)C3CC3)[C@@H](CO)O2)nn1	x	x	x	-24	x	x	x	x	x	x	x	x
CCNC(=O)C[C@@H]1CC[C@@H]2[C@H](COc3ccc(NC(=O)NC(C)C)cc3C(=O)N2C)O1	x	x	x	-3	x	x	x	x	x	x	x	x
Cc1ccnc(NC(=O)c2ccc(OCc3c(C)noc3C)cc2)c1	-2	6	9	70*	6	-1	0.99	u	1.8	0	-29	-5
SMILES	NR3A LBD binder	SMARCA2 act	Vif inh	esBAF inh	SKN-1 block	NadD inh	esBAF Ring1 qPCR	Fgf4 repress	esBAF Bmi1 qPCR	A549 tox SP	HepG2 tox SP	HEK293 tox SP
CO[C@@H]1CN(C)C(=O)c2ccc(NC(=O)Nc3c(C)noc3C)cc2OC[C@H](C)N(C)C[C@@H]1C	x	x	x	2	x	x	x	x	x	x	x	x
CCCOc1ccc(NC(=O)C2CC(=O)N/C(=N/N=C(C)/C=C/c3ccc(N(C)C)cc3)S2)cc1 (stereo not given)	-5	9.3*	-11	59*	4	56*	0.95	0.9	1.3	-2	-19	-4
C[C@H]1CCCCO[C@H](CN(C)C(=O)c2ccccc2)[C@@H](C)CN([C@@H](C)CO)C(=O)c2cc(N(C)C)ccc2O1	x	x	x	5	x	x	x	x	x	x	x	x
C[C@H](CO)N1C[C@H](C)[C@@H](CN(C)S(=O)(=O)c2ccc(Cl)cc2)Oc2ccc(NS(=O)(=O)c3ccc(F)cc3)cc2C1=O	x	x	x	-8	x	x	x	x	x	x	x	x
Nc1c(Cl)cc(N=Nc2ccccc2)cc1Cl	0	5	3	58*	9	-1	1	1	1.5	-3	-91*	-7
Cc1cccc(N(CC(=O)NC(C)(C)C)C(=O)CS(=O)CC(=O)Nc2ccc3c(c2)OCO3)c1 (stereo not given)	1	-5	1	x	-2	-7	x	x	x	x	x	x
O=C(O)c1ccc2c(c1)C(=O)N(CCc1c[nH]c3ccccc13)C2=O	5	1	17	47*	-2	-6	1.2	0.98	1.5	-2	-3	3
COc1cc(C(=O)Oc2ccccc2/C=N/NC(=O)c2ccc(Cl)cc2Cl)cc(OC)c1OC	-1	3	-3	47*	-8	0	1.1	1	8.4*	-8	9	-5
COc1cccc(NC(=O)c2sc3nc4n(c(=O)c3c2C)CCC4)c1	-1	4	12	57*	7	3	1.1	1	1.1	-14	-11	-10
CS(=O)(=O)N1CCN(c2nc3ccccc3s2)CC1	-1	2	8	65*	0	4	1.1	1.1	1.1	-11	-16	-7
Cc1nnc(N/N=C/c2ccc([N+](=O)[O-])cc2)n1N	0	-9	4	-5	-2	-4	x	x	x	x	x	x
